Screens deposited in PubChem BioAssay by National Center for Advancing Translational Sciences (NCATS).
JMJD2E inh – JMJD2E (human) inhibition | JMJD2E catalytic domain, FDH-coupled NADH fluorescence (FDH is formaldehyde dehydrogenase) | Potency, µM (titrated, usually from 57.1 µM), for inactives: at the highest dose activity change, negative = inhibition, most hits filed as inhibitors | 230,000 compounds, 1.6% hits; active = well fitted inhibition curve with a large enough effect, not every such curve was filed as active; inconclusive = small, poorly fitted or top-dose-only effect, or another doubt; inactive = no such curve, though single readings can be large or run the other way;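 note: 0% = wells with enzyme and -100% = buffer wells without enzyme; nearly all actives have a fitted effect of over 50% in size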
Target sequence (B2RXH2 1-337 limits assumed): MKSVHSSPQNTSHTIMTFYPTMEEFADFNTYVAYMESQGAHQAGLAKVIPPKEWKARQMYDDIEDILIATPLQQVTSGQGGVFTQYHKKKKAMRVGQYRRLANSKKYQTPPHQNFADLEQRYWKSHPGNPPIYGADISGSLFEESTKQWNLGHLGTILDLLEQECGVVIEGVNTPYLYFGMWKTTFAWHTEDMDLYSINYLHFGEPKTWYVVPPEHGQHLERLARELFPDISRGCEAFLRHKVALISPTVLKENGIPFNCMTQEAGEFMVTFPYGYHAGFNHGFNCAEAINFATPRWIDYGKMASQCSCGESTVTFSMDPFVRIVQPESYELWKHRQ
Tau fluor cs – counter-screen for tau fibril formation inhibitors | Potency, µM (highest dose often 57.7 µM), for inactives: at the highest dose activity change, negative = decrease | tau K18 P301L Alexa594 fluorescence, heparin fibrillization | AID 1463 | 280,000 compounds, 0.93% hits; note: nearly all actives have a fitted effect of over 55% in size
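Human K18 P301L tau (15 uM unlabeled plus 0.24 uM Alexa 594-labeled, final) in 100 mM sodium acetate pH 7 was mixed with compound and 20 uM heparin and incubated 6 hr at 37 C.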
Tau FP inhib – blocks human tau fibril formation measured by polarization; P10636; K18 P301L tau heparin fibrillization, Alexa594 FP, 6 h; Potency, µM (top dose mostly 57.7 µM), inactives show at the highest dose activity, negative = inhibition, most hits filed as inhibitors; 280,000 compounds, 0.39% hits; note: nearly all actives have a fitted effect of over 55% in size
Target sequence (P10636 561-689 P618L limits assumed): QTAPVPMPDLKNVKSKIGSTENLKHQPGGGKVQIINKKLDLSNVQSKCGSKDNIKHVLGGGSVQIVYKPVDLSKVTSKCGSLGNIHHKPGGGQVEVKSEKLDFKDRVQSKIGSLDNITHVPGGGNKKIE
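Quantitative HTS format: compounds meet 15 uM recombinant K18 P301L tau and Alexa 594-tau tracer in 100 mM sodium acetate pH 7; 20 uM heparin triggers fibrillization at 37 C over 6 hr; FP gives the signal.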
Tau fibril ThT – inhibitors of human tau fibril formation, thioflavin T binding; P10636; recombinant tau K18 P301L (four-repeat tau fragment), heparin-induced fibrillization, ThT fluorescence; Potency, µM (series often up to 57.4 µM), without a hit: at the top dose activity, negative = inhibition, hits mostly inhibitors; 270,000 compounds, 2.1% hits; AID 1460; note: nearly all actives have a fitted effect of over 55% in size
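Recombinant human tau K18 fragment […] carrying P301L, 15 uM unlabeled plus 0.24 uM Alexa 594-labeled, was fibrillized with 20 uM heparin in 100 mM sodium acetate pH 7 for 6 hr at 37 C; 30 uM ThT fluorescence read after 1 hr.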
ALDH1A1 inh – inhibitors of human aldehyde dehydrogenase 1A1; P00352; Purified ALDH1A1, NADH fluorescence, propionaldehyde substrate; Potency, µM (highest dose often 75.3 µM), inactives show at the top dose activity, negative = inhibition, hits mostly inhibitors; 220,000 compounds, 7.3% hits; AID 1030; active = well fitted inhibition curve with a large enough effect, not every such curve was filed as active; inconclusive = small, poorly fitted or top-dose-only effect, or another doubt; inactive = no such curve, though single readings can be large or run the other way;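 note: plate controls were no enzyme wells and a reference inhibitor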
HPGD inh – HPGD (human) dehydrogenase inhibition. P15428. AID 894. 150,000 compounds, 4.3% hits. Potency, µM, for the others: at the top dose activity change, negative = inhibition, actives largely listed as inhibitors. purified HPGD, NADH fluorescence kinetic, PGE2 substrate; active = well fitted inhibition curve with a large enough effect, not every such curve was filed as active; inconclusive = small, poorly fitted or top-dose-only effect, or another doubt; inactive = no such curve, though single readings can be large or run the other way
Target sequence (P15428 whole entry, looked up): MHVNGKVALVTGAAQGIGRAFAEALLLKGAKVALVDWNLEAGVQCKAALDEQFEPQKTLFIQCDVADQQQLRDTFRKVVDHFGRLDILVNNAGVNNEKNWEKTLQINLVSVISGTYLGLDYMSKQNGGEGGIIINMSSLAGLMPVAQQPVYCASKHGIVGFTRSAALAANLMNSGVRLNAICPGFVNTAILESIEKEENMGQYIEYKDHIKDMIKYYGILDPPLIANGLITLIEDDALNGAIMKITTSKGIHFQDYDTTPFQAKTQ
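20 nM HPGD preincubated 15 min at room temperature with compound in 50 mM Tris-HCl pH 8, 0.01% Tween 20. Started with 1 mM NAD+ and 30 uM prostaglandin E2; NADH fluorescence (360/450 nm) read 5 times over 30-s intervals, last minus first.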
An asterisk follows results filed as active; i = inactive; ? = inconclusive; nt = no result shown; [ ] = remark or other dose. An excerpt weighted towards active compounds, which were near 9.9% of everything screened. Unless noted, calls come from the whole dose curve; as a rule, active = well fitted curve in the direction sought with a large enough effect; inconclusive = small, poorly fitted or top-dose-only effect, or another doubt; inactive = no such curve, though single readings can be large; an effect the other way counts as inactive or inconclusive. Unless noted, % is set by controls: 0 for no effect and ±100 for the full control effect; potency is the fitted concentration of half-maximal effect.

SMILES	JMJD2E inh	Tau fluor cs	Tau FP inhib	Tau fibril ThT	ALDH1A1 inh	HPGD inh
CCNc1ccc(C(=O)NN=C2CCCC2)cc1[N+](=O)[O-]	17%	-18%	4%	8.9µM*	2.2µM*	nt
COc1cccc(OCCOCCOc2ccc(C)cc2[N+](=O)[O-])c1	1%	-29%	1%	?	?	-10%
COc1ccc(/C=C/C(=O)OCC(=O)Nc2ccc(N3CCOCC3)cc2)cc1OC	i	?	-6%	-33%	?	nt
Cc1ccccc1-c1nnc(CN2CCN(c3ccccn3)CC2)o1	nt	-5%	0%	-7%	nt	nt
Nc1cccc2c1C(=O)N(C(=O)/C=C/c1ccc(F)cc1)C2=O	?	-15%	?	25µM*	?	nt
CCCCN(CCCC)C(=O)/C=C/c1cccc([N+](=O)[O-])c1	3%	-15%	9%	-19%	4.5µM*	-17%
COc1cc(NC(=O)c2cc3ccccc3cc2O)c(OC)cc1Cl	?	?	-12%	?	nt	nt
COC(=O)c1nn(-c2ccc(OC)cc2)c(=O)cc1NN	-19%	-14%	?	14µM*	-10%	nt
COc1ccc(NC(=S)NNC(=O)Cn2nc([N+](=O)[O-])cc2C)cc1	4%	-9%	7%	-11%	-4%	-6%
CC(=O)Oc1ccc2oc(/C=C/N(C)C)c([N+](=O)[O-])c2c1	-5%	-16%	10%	28µM*	10%	-12%
CN(CC(=O)Nc1ccccc1C(F)(F)F)C(=O)COc1ncnc2ccccc12	?	-3%	-5%	-3%	6%	nt
COc1cc(C2SCCCCCCCCCCSC(c3ccc(O)c(OC)c3)SCCCCCCCCCCS2)ccc1O (centres undefined)	nt	nt	nt	nt	8%[13.5 µM]	-3%
CCc1ccc(C2c3c(n[nH]c3C)C(=O)N2c2ccc(C)cc2)cc1 (centres undefined)	nt	-9%	-15%	-5%	nt	nt
O=c1c(CCc2ccccc2)nc2cnc(N3CCOCC3)nc2n1Cc1ccc(F)cc1	nt	nt	nt	nt	?	-15%
S=c1[nH]nc(CSCCOc2ccc(Cl)cc2Cl)o1	?	-7%	-1%	-6%	0.1µM*	nt
OC1(c2cccnc2)CCN(Cc2nnnn2Cc2ccccc2)CC1	2%	-7%	-9%	-7%	16µM*	nt
CC1(C)CC(=O)C(=Cc2cn(-c3ccccc3)nc2-c2ccc(Cl)cc2)C(=O)C1	2%	5%	-2%	3%	?	1.1µM*
CCC1=C(c2ccc(C)cc2)S(=O)(=O)N=C1N1CCC(C(=O)Nc2ccccc2F)CC1	nt	-13%	-1%	-7%	nt	nt
O=C(/C=C/c1ccco1)NCc1ccc(F)cc1	-22%	-11%	-8%	-10%	18µM*	nt
CC(C)(C)NC(=O)CON=C1c2ccccc2-c2ccccc21	2%	-20%	6%	?	1%	?
CC(C)C1NC2(C(=O)c3ccccc3C2=O)C2C(=O)N(c3ccc(F)cc3)C(=O)C12 (centres undefined)	-1%	-16%	0%	-19%	1.3µM*	32µM*
C/C=C/Cn1c(SCc2ccc(C)cc2)nc2c1c(=O)[nH]c(=O)n2C	-2%	0%	-4%	-1%	?	14µM*
Cc1ccccc1NC(=O)Cc1nc(CCl)cs1	-4%	-2%	-9%	?	11µM*	20µM*
CC(CSc1nc2ccccc2s1)Cn1c(N2CCCC2)nc2c1c(=O)[nH]c(=O)n2C (centres undefined)	6%	-13%	-3%	-22%	8%	22µM*
CCC(CC)C(=O)c1c[nH]c(C(=O)NN)c1	34%	2%	10%	2%	7.9µM*	nt
SMILES	JMJD2E inh	Tau fluor cs	Tau FP inhib	Tau fibril ThT	ALDH1A1 inh	HPGD inh
COc1ccc(NC(=O)CSc2nnc(-c3ccccc3Cl)n2Cc2ccco2)c(OC)c1	-4%	-7%	18%	-7%	14µM*	nt
Oc1ccc(O)c(Cc2nc3ccccc3s2)c1	?	?	15%	?	20µM*	nt
COC(=O)N[C@@H](c1cccc(C)c1)[C@@H](C)[N+](=O)[O-]	-2%	-1%	2%	0%	0%	-6%
CCC(C)c1ccc(Nc2ncccc2C#N)cc1 (centres undefined)	-15%	-10%	6%	-12%	?	18µM*
CCCN1Cc2cccc(C(=O)NCc3ccc4c(c3)OCO4)c2C1=O	-8%	1%	17%	-3%	14µM*	-9%
Cc1ccc(C2=NN(Cc3nnc(-c4ccccc4)o3)C(=O)SC2)cc1	-3%	-20%	2%	-11%	-8%	11µM*
ClCc1csc(N/N=C/c2cccs2)n1	?	?	?	18µM*	nt	nt
CCC(C)NC(=O)CSc1nc2cc3c(cc2c(=O)n1Cc1ccco1)OCO3 (centres undefined)	3%	-11%	-12%	-14%	?	nt
CC(NC(=O)Nc1ccc([N+](=O)[O-])cc1)C(c1ccccc1)N1CCOCC1 (centres undefined)	?	-11%	-4%	-13%	2.5µM*	nt
O=C(O)CC(Cn1[nH]nnc1=S)c1ccccc1 (centres undefined)	?	-11%	-15%	-10%	10µM*	-27%
CS(=O)(=O)Nc1cccc(-c2nc(NCc3ccccc3)c3ccccc3n2)c1	nt	nt	nt	nt	25µM*	nt
CN(C)C(=O)c1ccc(-c2cncnc2NCCc2cnc[nH]2)cc1	nt	nt	nt	nt	-1%	nt
O=C(CSC(=S)N1CCOCC1)Nc1nc(=O)c2ccccc2s1	-2%	-2%	?	-15%	6.3µM*	-22%
CC1CC(C)CN(CCOCCSc2ccccc2)C1 (centres undefined)	-2%	-6%	-5%	-3%	14µM*	1%
O=[N+]([O-])c1ccc(COn2nnc3ccccc32)cc1	4%	-15%	-6%	?	-1%	nt
COc1cccc(-c2noc(Cn3nc(C)c([N+](=O)[O-])c3C)n2)c1	-9%	-6%	-1%	-3%	-8%	25µM*
CCOC(=O)C1(Cc2cccc(OC)c2)CCN(C2CCOCC2)CC1	-17%	-82%	-18%	13µM*	-11%	nt
Cc1nnc(Sc2cc(NCCO)c([N+](=O)[O-])c3nonc23)s1	-3%	?	?	7.9µM*	-6%	nt
COc1ccccc1N1CCN(C(=O)COc2ccc(S(=O)(=O)NC(C)(C)C)cc2)CC1	10%	-6%	-2%	-10%	6%	nt
CC1=C(C(=O)OC(C)C)C(c2ccc(C)o2)C(C(=O)OC(C)C)=C(C)N1	?	?	-7%	2%	nt	nt
